# Tgondii IFNg = T. gondii growth inhibition under IFN-gamma; Toxoplasma gondii growth in IFN-gamma-treated host cells; active compounds read low; activity change, negative = inhibition, % (test concentration not listed); 69,000 compounds, 3.8% hits; AID 1259416; in the data active means activity change below about -70%, passing the limit was not always enough;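 further: host cells are HeLa cells infected with Toxoplasma gondii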
# The depositor's hits bear a star; i = inactive; ! = a repeat was not active. The full list was thinned out, with hits kept by preference.
SMILES,Tgondii IFNg
O=C1N(Cc2ccccc2)C(=O)C2(CCN(Cc3nccs3)CC2)N1CCc1ccccc1,-8
O=C(NC1CCN(Cc2ccccc2)CC1)c1ccc(I)cc1,10
CC(C)(C)CC(C)(C)c1ccc(OCCOCC[N+](C)(C)Cc2ccccc2)cc1,-78*!
COCC1CN(C(=O)c2ccc3c(c2)OCO3)Cc2ncn(C)c21 (stereo not given),32
Cc1nn(C)c(C)c1-c1ccnc(NCCN2CCN(C(C)C)CC2)n1,-2
Nc1nc2c(cc1C(=O)N1CCCC1)CN(C(=O)c1ccccc1-c1ccccc1)CC2,-5
Cc1nnsc1CN(C)c1nc(CCN)nc2ccccc12,-9
COc1ccc(C2c3[nH]c4ccccc4c3CCN2C(=O)CCC2CCCC2)cc1 (stereo not given),-55
OCC1OC(n2cnc3c(NC4CCCC4)ncnc32)C(O)C1O (stereo not given),9
CC1NCCn2c(COCc3ccccn3)cnc21 (stereo not given),-83*
CCc1nc(Cn2ccnc2-c2cnc(NC(C)C)nc2)no1,5
Cc1ccc(S(=O)(=O)N2CCC3(CC2)Nc2ccc(Cl)cc2-n2cccc23)c(C)c1,3
CCCN1CCC(c2nc3ccc(Nc4ccccc4)cn3n2)CC1,-9
O=C(c1cccc2c(=O)c3ccccc3[nH]c12)N1CCCC2(CCNCC2)CC1,59
CC(C)Nc1n[nH]c2nc(C3CCN(C(=O)C(C)C)CC3)cc(C(F)(F)F)c12,-65
COC(C)c1cccc(-c2cnc(-n3cnnc3)c(C)c2)c1 (stereo not given),-11
O=c1cc(O)c2ccccc2n1-c1ccccc1,46
COc1ccc(CN2CCc3nc(-c4cnccn4)[nH]c(=O)c3CC2)cc1OC,43
Cc1ccccc1-c1ccc2c(-c3ncc(C(=O)NCCN(C)C)s3)noc2c1,-54
CC(C)NC(=O)N1CC[C@H]2[C@@H]1c1cc(C#Cc3ccccc3)ccc1N(C)[C@H]2CO,14
CO[C@@H]1CN(C)C(=O)c2cc(NC(=O)c3ccc(Oc4ccccc4)cc3)ccc2OC[C@@H](C)NC[C@@H]1C,-115*
O=C1CCC(C(=O)NCc2ccc(S(=O)(=O)N3CCCC3)cc2)=NN1,-1
O=C1CC2(CCN(C(=O)Cc3ccc4c(c3)OCO4)CC2)CN1,-57
CN(C)CCN1CCC2(CC1)CC(NCc1cccs1)c1ccccc12 (stereo not given),-35
c1ccc(CN2CCN(c3ncnc4ccccc34)CC2)cc1,-86*
SMILES,Tgondii IFNg
CCc1cc2cc3c(cc2nc1Sc1nc2cc4c(cc2cc1CC)OCO4)OCO3,10
CCN(Cc1cccc(C(=O)Nc2cnn(C)c2)c1)Cc1nc(C)no1,6
Cc1nc(-c2cccs2)sc1NC(=O)Nc1ccc(Cl)cc1,65
Cc1ccc(OCCCN(C)C(=O)C2CCNCC2)cc1C,-2
C=C(C)[C@@H]1CC[C@]2(C(=O)O)CC[C@]3(C)[C@H](CC[C@@H]4[C@@]5(C)CC[C@H](OC(=O)CC(C)(C)C(=O)O)C(C)(C)[C@@H]5CC[C@]43C)[C@@H]12,-73*
Cc1cccc(NC(=O)C(=O)NCCc2csc(-c3ccc(Cl)cc3)n2)c1,-27
Cc1oc(-c2ccc(OC(C)C)cc2)nc1Cn1nnc(C(=O)Nc2cccc(Cl)c2C)c1C,-118*
COc1cc(C(=O)Oc2cc(C)cc(C)c2)cc(OC)c1OC,-2
c1ccc(C2CCCN2Cc2ccc(-n3cncn3)cc2)nc1 (stereo not given),8
CC(C)Cc1cc(C(=O)Nc2nc(-c3ccc(OC(C)C)cc3)cs2)nc(=O)[nH]1,24
CC(Cc1cccs1)NC(=O)C(C)Cc1cccs1 (stereo not given),24
C[C@H](O[C@H]1OCCN(Cc2n[nH]c(=O)[nH]2)[C@H]1c1ccc(F)cc1)c1cc(C(F)(F)F)cc(C(F)(F)F)c1,-72*
CCn1c(C)cc(C)c(C(=O)N2CCOC(c3ccc(Cl)cc3)C2)c1=O (stereo not given),6
Cc1ccc(C(=O)N2CCO[C@H]3[C@@H](OCC4CC4)CC[C@H]32)cn1,-56
CCn1ccc2cc(S(=O)(=O)N3CCCC(C(=O)NCc4cccnc4)C3)ccc21 (stereo not given),-58
COCC1CCC2(CCN(C(=O)COc3ccccc3C)CC2)N1C (stereo not given),11
CCN1CCC(n2nccc2NC(=O)c2cccc3c2C(=O)N(CCOC)C3)CC1,13
O=C(Nc1ccccc1)N(Cc1ccc(Cl)cc1)Cc1nc2ccccc2c(=O)[nH]1,-46
Cc1ccc(Sc2ccc(C(=O)c3ccccc3)cc2)cc1,-78*
COc1cc([C@@H]2c3cc4c(cc3[C@@H](O[C@@H]3O[C@@H]5CO[C@@H](c6cccs6)O[C@H]5[C@H](O)[C@H]3O)[C@H]3COC(=O)[C@H]23)OCO4)cc(OC)c1O,-71*
Cc1occc1C(=O)N1CC[C@@H](N2CCOCC2)[C@H]1Cc1ccccc1,-26
CC(=O)N1CCN(c2nc(C)cc(C)n2)CC1,17

# Bioassay records: PubChem BioAssay, Broad Institute
